# Laboratory results: PubChem BioAssay (NCATS)
# Records with an inconclusive call do not appear. A call without a number means that no potency is given here. Calls of active or inactive are those of the source. Calls follow the shape of the dose curve; as a rule, active = well fitted inhibition curve with a large enough effect; inconclusive = small, poorly fitted or top-dose-only effect; inactive = flat fitted curve, though single readings scatter. Where a SMILES comes first, the peptide text is derived from it. The star is where a group is joined. AFC = O=c1cc(C(F)(F)F)c2ccc(N*)cc2o1
# Target: Calcium and integrin-binding protein 1 (Homo sapiens) (UniProt Q99828)
# Sequence (Q99828 whole entry, looked up): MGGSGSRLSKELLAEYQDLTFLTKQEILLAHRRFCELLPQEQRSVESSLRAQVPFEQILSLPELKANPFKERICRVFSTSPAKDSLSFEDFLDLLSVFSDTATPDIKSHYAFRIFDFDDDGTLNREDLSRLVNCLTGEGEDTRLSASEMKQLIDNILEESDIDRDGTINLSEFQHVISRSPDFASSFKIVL
# Assay: Primary qHTS for Identification of Calcium Integrin Binding Protein 1 (CIB1) Competitor (AID 1508620);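 also: GST tagged CIB1 binding a fluorescein labelled alphaIIb integrin peptide tracer; top concentration of the series differs between compounds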
# Conditions: CIB1-GST / FITC-alphaIIb peptide fluorescence polarization; series mostly up to 114 µM
# In short: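 CIB1-GST (1 uM final) and compound incubated 15 min at room temperature before adding FITC-alphaIIb peptide tracer (100 nM final). Competition for binding read by fluorescence polarization (ex 480, em 540) after another 15 min at room temperature.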
Compound,Potency,"activity change, negative = inhibition"
CCS(=O)(=O)N1CCN(c2ccc(Nc3ncc(C(N)=O)c(NC4CC4)n3)cc2)CC1,inactive,–
CC(C)C(CO)Nc1nc(Nc2ccc(C(=O)O)c(Cl)c2)c2ncn(C(C)C)c2n1 (stereo not given),inactive,–
C/C=C(\C)C(=O)O[C@H]1[C@@H](O[C@]2(COC(=O)CC(C)C)O[C@H](COC(=O)C(C)CC)[C@@H](OC(C)=O)[C@@H]2O)O[C@H](COC(C)=O)[C@@H](O)[C@@H]1O (stereo not given in full),inactive,–
CC(C)=CCCC1(C)C=Cc2c(c(C)cc3c2[nH]c2ccccc23)O1 (stereo not given),inactive,–
CC(C)(C)c1ccc(S(=O)(=O)NCc2ccc(C(=O)Nc3cccnc3)cc2)cc1,inactive,–
COc1c2c(c(C)c3c1C(=O)OC3)OC1(C)CC(O)C34OC(OC)(OC3(C)C)C(O)CC4(C)C1C2 (stereo not given),inactive,–
COc1ncc2cc(C(=O)Nc3cc(C(=O)NCc4cccc(Cl)c4)ccc3Cl)c(=O)[nH]c2n1,inactive,–
NC(=O)C(CCC(F)(F)F)N(Cc1ccc(-c2ncon2)cc1F)S(=O)(=O)c1ccc(Cl)cc1 (stereo not given),inactive,–
C[C@@H]1O[C@@H](O[C@H]2[C@@H](OC(=O)[C@]34CCC(C)(C)CC3C3=CCC5[C@@]6(C)C[C@H](O)[C@H](O[C@@H]7O[C@H](C(=O)O)[C@@H](O)[C@H](O)[C@H]7O)[C@@](C)(C(=O)O)C6CC[C@@]5(C)[C@]3(C)CC4)OC[C@H](O)[C@@H]2O)[C@H](O)[C@H](O)[C@H]1O[C@@H]1OC[C@@H](O)[C@H](O)[C@H]1O (stereo not given in full),inactive,–
CC1(C)CC(NC(=O)C(=O)Nc2ccc(Br)cc2)CC(C)(C)N1,inactive,–
COc1cc(C)c(C(=O)Oc2cc(C)c(C(=O)Oc3cc(C)c(C(=O)NC(C)C(=O)O)c(O)c3)c(O[C@@H]3O[C@H](CO)[C@@H](O)[C@H](O)[C@H]3OC(C)=O)c2)c(OC)c1 (stereo not given in full),inactive,–
CO/N=C(/C(=O)N[C@@H]1C(=O)N2C(C(=O)O)=C(Cn3ccc(=N)n3CCO)CS[C@H]12)c1csc(N)n1,inactive,–
COc1cc2c(c(OC)c1CC=C(C)C)C[C@H](c1ccc(O)cc1O)CO2,inactive,–
O=C1OCC(c2ccccc2)=C1Cc1ccccc1,inactive,–
C[C@H]1CC(=O)Nc2cccc(-c3cnn(C(C)(C)C)c3)c2N1,inactive,–
C=CC(=O)N1CCN(C(=O)CNc2cc(I)c(Cl)cc2O)CC1,inactive,–
O=C1C=CC(O)(/C=C/C(=O)OC[C@H]2O[C@@H](Oc3ccc(O)cc3)[C@H](O)[C@@H](O)[C@@H]2O)C=C1,inactive,–
COc1ccc(C(=O)n2c(C)c(Cc3cccc(O[C@@H](C)C(=O)O)c3)c3cc(OC(F)(F)F)ccc32)cc1,inactive,–
CC(C)(C)Nc1nc(Nc2ccc(C(N)=O)cc2)cc(N)c1C#N,inactive,–
O=C(/C=C/c1ccc(O)cc1)N[C@@H](Cc1ccc(O)cc1)C(=O)O,inactive,–

Compound,Potency,"activity change, negative = inhibition"
O=C(/C=C\n1cnc(-c2cc(C(F)(F)F)cc(C(F)(F)F)c2)n1)N1CC(F)(F)C1,inactive,–
CC(CO)C1CCC2(C)CC3C(CO)CC(O)C3C(C)(O)C/C=C/12 (stereo not given),inactive,–
COC(=O)C(C)C1CCC2(C)C(=O)C=CC(C)(O)C2C1O (stereo not given),inactive,–
CC(=O)O[C@@H]1[C@@H](OC(=O)/C=C/c2ccccc2)[C@@H](OC(C)=O)[C@H](O[C@H]2[C@@H]3C=CO[C@@H](O[C@@H]4O[C@H](CO)[C@@H](O)[C@H](O)[C@H]4O)[C@@H]3[C@@]3(CO)O[C@@H]23)O[C@H]1C,inactive,–
C=C(C)[C@@H]1CC[C@]2(C)CC[C@]3(C)[C@H](CC[C@@H]4[C@@]5(C)CC[C@@H](O)C(C)(C)[C@@H]5CC[C@]43C)[C@@H]12,inactive,–
CCC(C)C(=O)OC1CC(C)C=C2C=CC(C)C(CCC(O)CC(O)CC(=O)O)C21 (stereo not given),inactive,–
CC(=O)O[C@@H]1C[C@H](O)[C@@]23CO[C@H](O)[C@]1(C)C2C[C@@H](O)[C@]1(C)C3C(=O)[C@H](OC(C)=O)[C@@]2(C)[C@H](c3ccoc3)C[C@H]3O[C@]321 (stereo not given in full),inactive,–
CC(C)CCC[C@@H](C)[C@H]1CC[C@H]2[C@@H]3CC(=O)[C@H]4C[C@@H](O)CC[C@]4(C)[C@H]3CC[C@]12C,inactive,–
COC(=O)C1=CO[C@@H](O[C@@H]2O[C@H](CO[C@@H]3O[C@H](COC(=O)/C=C/c4cc(OC)c(O)c(OC)c4)[C@@H](O)[C@H](O)[C@H]3O)[C@@H](O)[C@H](O)[C@H]2O)[C@@H]2C(CO)=CC[C@H]12,inactive,–
C=C1C[C@@]23CCC4[C@@](C)(CCC[C@@]4(C)C(=O)OC)C2CC[C@@H]1C3 (stereo not given in full),inactive,–
O=C1NC(=O)C(c2cn3c4c(cccc24)CCC3)C1c1c[nH]c2ccccc12 (stereo not given),inactive,–
CC(=O)N[C@@H](Cc1c[nH]c2ccccc12)C(=O)N[C@@H](CCC(=O)O)C(=O)N[C@@H](Cc1cnc[nH]1)C(=O)N[C@@H](CC(=O)O)C(=O)Nc1ccc2c(C(F)(F)F)cc(=O)oc2c1 (Ac-WEHD-{AFC}),inactive,–
CNC(=O)c1ccccc1Nc1nc(Nc2ccc(N3CCNCC3)cc2)ncc1Cl,inactive,–
C=CC1(C)C=C2C(=O)OC(=O)C3=C(CCCC3(C)C)C2(O)CC1 (stereo not given),inactive,–
Cc1ccc(C(=O)N(CCCN)C(c2nc3cc(Cl)ccc3c(=O)n2Cc2ccccc2)C(C)C)cc1 (stereo not given),inactive,–
CC(=O)O[C@@H]1c2c3c(cc(O)c2C(=O)O[C@@H]1C)O[C@@]1(C)[C@@H](O)C[C@H]2C(C)(C)C(=O)C=C[C@]2(C)[C@@H]1C3,inactive,–
CC1(C)CC[C@]2(C(=O)O[C@@H]3O[C@H](CO)[C@@H](O)[C@H](O)[C@H]3O)CC[C@]3(C)C(=CCC4[C@@]5(C)C[C@@H](O)[C@H](O)[C@](C)(C=O)C5CC[C@]43C)[C@@H]2[C@@H]1O (stereo not given in full),inactive,–
Cc1ccc(S(=O)(=O)Nc2ccccc2N2CCCCC2)s1,inactive,–
CC(=O)N[C@@H](CCCCN)C(=O)N(C)[C@@H](CC(C)C)C(=O)N[C@H](C(=O)N(C)[C@@H](Cc1ccccc1)C(=O)N[C@H](Cc1ccccc1)C(N)=O)C(C)C,–,1.59% [at 12.4 µM] (inactive)
CCC(CC)C(=O)Nc1sc2c(c1C#N)CCC(C(C)(C)CC)C2 (stereo not given),inactive,–
